Results taken from ChEMBL document CHEMBL3433997, “St. Jude Leishmania screening dataset” (2016).

Assays:
Type in all cases: functional
[1] = molecular target: Solute carrier family 2, facilitated glucose transporter member 1 (Homo sapiens) (UniProt P11166); experiment: ST_JUDE_LEISH: Cytotoxicity at 2uM final concentration against transgenic Leishmania Mexicana promastigotes LmGLUT1 that are glucose transport deficient and complemented with the human glucose transporter GLUT1. Activity is measured by DNA content using SYBR green in vitro
[2] = molecular target: Hexose transporter 1 (Plasmodium falciparum) (UniProt O97467); experiment: ST_JUDE_LEISH: Cytotoxicity at 2uM final concentration against transgenic Leishmania Mexicana promastigotes LmPfHT that are glucose transport deficient and complemented with the Plasmodium falciparum hexose transporter. Activity is measured by DNA content using SYBR green in vitro
[3] = molecular target: Glucose transporter (Leishmania mexicana) (UniProt O61059); experiment: ST_JUDE_LEISH: Cytotoxicity at 2uM final concentration against transgenic Leishmania Mexicana promastigotes LmGT2 that are glucose transport deficient and complemented with the L. Mexicana glucose transporter 2. Activity is measured by DNA content using SYBR green in vitro

Solute carrier family 2, facilitated glucose transporter member 1 (Homo sapiens), sequence (P11166 whole entry): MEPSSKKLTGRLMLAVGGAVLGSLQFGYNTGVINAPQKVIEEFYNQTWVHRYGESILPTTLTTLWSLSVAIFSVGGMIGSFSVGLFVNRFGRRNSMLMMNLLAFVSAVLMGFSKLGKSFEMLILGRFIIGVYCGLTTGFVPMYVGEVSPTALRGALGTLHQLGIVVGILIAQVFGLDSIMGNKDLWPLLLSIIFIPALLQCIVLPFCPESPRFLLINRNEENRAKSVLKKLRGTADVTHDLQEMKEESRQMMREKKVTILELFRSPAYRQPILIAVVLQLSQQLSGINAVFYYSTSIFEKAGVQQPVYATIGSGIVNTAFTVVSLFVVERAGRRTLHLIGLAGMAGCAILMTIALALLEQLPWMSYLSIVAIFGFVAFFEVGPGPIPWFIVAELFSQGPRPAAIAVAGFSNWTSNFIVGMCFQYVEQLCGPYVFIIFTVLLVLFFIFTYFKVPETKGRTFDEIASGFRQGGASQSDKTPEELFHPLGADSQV

| SMILES | inhibition [1] | inhibition [2] | inhibition [3] |
| --- | --- | --- | --- |
| Cc1cc(=NN=Cc2ccccc2Cl)c2cccc(C)c2[nH]1 | 3.87% | 2.32% | -1.14% |
| CCOC(=O)C1=C(C)NC2=C(C(=O)CCC2)C1c1cn(Cc2ccc(Cl)cc2Cl)nc1-c1ccccc1 (configuration not stated) | 2.11% | -1.29% | 1.62% |
| CC1(C)[C@H]2CC[C@@H](CNc3nc(NCCc4c[nH]cn4)nc(Nc4ccc(Oc5ccccc5)cc4)n3)[C@@H]1C2 | 1.23% | -1.54% | -1.61% |
| CC(C)Cn1c(N)cc(=O)n(C)c1=O | 3.76% | 3.45% | 3.72% |
